The nature of experiment [1]: compounds binding Alexa647 anti-His antibody – biochemical, small-molecule microarray, 635 nm fluorescence, artefact control for SMM control protein annotation, primary screen (AID 1128).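 Further: score merges feature fluorescence with signal-to-noise for each printed compound spot.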 The following applies: higher = more signal.
In experiment [2] the test system is Human papillomavirus type 1a E7 protein (residues 1-88). In words: HPV1a E7 small-molecule binders, primary screen, biochemical, small-molecule microarray, residues 1-88, 635 nm (AID 1129). The following applies: small-molecule microarray binding, fluorescence 635 nm; higher = more signal.
In experiment [3] the target is Focal adhesion kinase 1 (Homo sapiens) (UniProt Q05397). In words: PTK2 protein binding on printed compound slides – biochemical, small-molecule microarray, 635/667 nm fluorescence, BSA, DTT, primary screen (AID 1130).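 Further: composite of spot emission at 667 nm and signal to noise over triplicate slides.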 The following applies: 635 nm fluorescence, higher = more signal.
For experiment [4], the system named is Fibrinogen (Alexa647-labelled). Nature of the experiment: Alexa647-fibrinogen binding to printed small molecules – biochemical, small-molecule microarray, 635/667 nm fluorescence, artefact control for SMM control-protein annotation, profiling panel (AID 1131).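 Further: z-score merges 667 nm fluorescence with per-spot signal-to-noise over triplicate slides.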 The settings on record: fibrinogen-A647 binding fluorescence, higher = more signal.
Experiment [5] addresses Follistatin (Homo sapiens) (UniProt P19883). Nature of the experiment: FST protein binding to printed compounds – biochemical, small-molecule microarray, 635/667 nm fluorescence, primary screen (AID 1132). The settings on record: 635 nm fluorescence, higher = more signal.
Experiment [6] deals with Fibroblast growth factor 2 (Homo sapiens) (UniProt P09038). In words: basic fibroblast growth factor binding to printed compounds – biochemical, small-molecule microarray, 635/667 nm fluorescence, primary screen (AID 1133). The settings on record: FGF2, fluorescence 635/667, higher = more signal.
Experiment [7] is described as follows: JC-1 mitochondrial potential readout, lung cancer cells – cell-based, A549, JC-1 fluorescence, basal, 24 h, 100 nL, profiling panel (AID 1138).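 Further: A549 lung adenocarcinoma cells under basal conditions with no added stimulus; test concentration not given here.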 The settings on record: higher = more signal.
The next experiment deals with Lefty1. Nature of the experiment: Lefty1 protein binding to printed compounds – biochemical, small-molecule microarray, 635/667 nm fluorescence, primary screen (AID 1139). The following applies: fluorescence 635/667, higher = more signal.
Experiment [8] has as its system wheat germ agglutinin (Triticum aestivum), Alexa647-labelled. Nature of the experiment: Alexa647-WGA lectin binding to printed small molecules – biochemical, small-molecule microarray, 635/667 nm fluorescence, artefact control for SMM control-protein annotation, profiling panel (AID 1140).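 Further: score merges 667 nm feature emission with signal to noise over triplicate slides.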 The following applies: WGA-A647 binding, 635 nm fluorescence, higher = more signal.

For experiment [9], the target named is Luciferin 4-monooxygenase (Photinus pyralis) (UniProt P08659). In words: inhibition of purified Photinus pyralis luciferase – biochemical, luminescence, purified enzyme, 2006 set, primary screen (AID 1141).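 Further: cell-free assay with purified firefly luciferase at 100 ng per well in PBS; test concentration not given here.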 The following applies: purified firefly luciferase, SteadyGlo luminescence, 30 min; higher = more signal, called active from +8 up or from −8 down.

Calls of active or inactive are those of the source.

Chain of Follistatin (Homo sapiens) (P19883 whole entry, looked up): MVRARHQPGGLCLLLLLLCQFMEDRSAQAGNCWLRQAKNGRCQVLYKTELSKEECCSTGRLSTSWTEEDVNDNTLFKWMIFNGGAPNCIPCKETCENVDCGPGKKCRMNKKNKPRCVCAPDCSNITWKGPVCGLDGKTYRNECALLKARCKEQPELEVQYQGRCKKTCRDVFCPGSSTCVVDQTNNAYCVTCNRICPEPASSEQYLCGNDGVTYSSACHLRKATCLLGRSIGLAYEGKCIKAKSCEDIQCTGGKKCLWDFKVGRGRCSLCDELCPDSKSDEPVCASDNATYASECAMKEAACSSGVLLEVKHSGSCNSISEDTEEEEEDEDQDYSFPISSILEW
Chain of Fibroblast growth factor 2 (Homo sapiens) (P09038 whole entry, looked up): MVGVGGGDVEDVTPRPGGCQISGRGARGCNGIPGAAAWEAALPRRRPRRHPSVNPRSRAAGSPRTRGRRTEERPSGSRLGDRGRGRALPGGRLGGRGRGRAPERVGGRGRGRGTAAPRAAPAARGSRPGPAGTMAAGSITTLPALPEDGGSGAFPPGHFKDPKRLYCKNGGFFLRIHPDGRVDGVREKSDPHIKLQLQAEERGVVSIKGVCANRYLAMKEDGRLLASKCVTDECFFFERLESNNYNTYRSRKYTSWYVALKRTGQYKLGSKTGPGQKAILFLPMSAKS
Chain of Luciferin 4-monooxygenase (Photinus pyralis) (P08659 whole entry, looked up): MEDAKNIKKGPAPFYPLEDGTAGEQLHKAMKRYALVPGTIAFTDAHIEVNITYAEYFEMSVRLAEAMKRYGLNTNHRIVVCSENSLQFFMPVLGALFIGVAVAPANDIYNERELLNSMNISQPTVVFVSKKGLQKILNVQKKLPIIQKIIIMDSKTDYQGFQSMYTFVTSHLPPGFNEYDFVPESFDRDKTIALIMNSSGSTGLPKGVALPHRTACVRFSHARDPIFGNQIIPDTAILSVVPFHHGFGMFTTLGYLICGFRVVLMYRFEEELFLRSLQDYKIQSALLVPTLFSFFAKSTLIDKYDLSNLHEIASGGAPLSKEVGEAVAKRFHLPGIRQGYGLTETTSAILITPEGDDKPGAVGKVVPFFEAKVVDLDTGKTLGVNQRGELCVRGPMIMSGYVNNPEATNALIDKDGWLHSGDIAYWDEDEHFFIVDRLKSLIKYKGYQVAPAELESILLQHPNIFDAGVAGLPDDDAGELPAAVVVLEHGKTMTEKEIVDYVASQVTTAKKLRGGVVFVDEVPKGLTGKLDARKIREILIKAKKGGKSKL
Chain of Focal adhesion kinase 1 (Homo sapiens) (Q05397 whole entry, looked up): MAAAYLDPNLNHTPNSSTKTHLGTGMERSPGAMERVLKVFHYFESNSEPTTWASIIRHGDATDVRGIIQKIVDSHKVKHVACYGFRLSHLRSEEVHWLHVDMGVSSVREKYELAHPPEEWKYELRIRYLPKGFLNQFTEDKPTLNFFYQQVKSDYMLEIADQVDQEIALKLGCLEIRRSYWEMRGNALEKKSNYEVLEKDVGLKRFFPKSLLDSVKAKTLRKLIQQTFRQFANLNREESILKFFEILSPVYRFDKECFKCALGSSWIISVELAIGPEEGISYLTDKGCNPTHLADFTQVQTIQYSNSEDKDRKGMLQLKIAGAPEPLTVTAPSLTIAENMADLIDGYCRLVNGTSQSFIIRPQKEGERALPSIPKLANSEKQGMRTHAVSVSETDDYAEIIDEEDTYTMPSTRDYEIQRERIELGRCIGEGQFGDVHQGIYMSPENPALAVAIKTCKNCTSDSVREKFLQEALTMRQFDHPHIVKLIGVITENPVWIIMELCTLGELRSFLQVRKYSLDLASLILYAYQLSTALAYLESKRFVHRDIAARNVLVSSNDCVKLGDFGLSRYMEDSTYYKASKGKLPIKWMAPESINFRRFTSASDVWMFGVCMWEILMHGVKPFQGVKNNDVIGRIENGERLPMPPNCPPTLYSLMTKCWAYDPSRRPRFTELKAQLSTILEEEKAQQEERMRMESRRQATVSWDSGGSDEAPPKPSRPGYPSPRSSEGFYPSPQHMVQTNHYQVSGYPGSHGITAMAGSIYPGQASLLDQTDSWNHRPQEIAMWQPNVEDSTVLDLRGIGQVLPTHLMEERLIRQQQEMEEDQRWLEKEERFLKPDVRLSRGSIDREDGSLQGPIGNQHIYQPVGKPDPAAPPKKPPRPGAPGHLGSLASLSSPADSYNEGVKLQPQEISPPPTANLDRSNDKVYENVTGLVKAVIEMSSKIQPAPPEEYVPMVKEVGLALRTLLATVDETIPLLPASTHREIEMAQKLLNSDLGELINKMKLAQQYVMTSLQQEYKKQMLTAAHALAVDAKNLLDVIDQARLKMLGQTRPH

With `CON=C[C@@H](OC)[C@H](C)C=CCC(=O)OC`, the composite z-score in [1] was 1.66; in experiment [2], 0.158; in [3], -0.069; in experiment [4], -1.5; in [5] it was 0.0902; in experiment [6] it was 0.0231. Moreover, the composite z-score is 0.0713 in the experiment with Lefty1 and -0.115 in experiment [8]. Also, the z-score in experiment [7] was -0.223; in experiment [9], -0.982 (inactive).

Turning to `C#CCCCON=C1C[C@@H](O)[C@@H](O)[C@@H]2[C@@H]3C(=O)N(C[C@@H]4CCCO4)C(=O)[C@@H]3CC[C@H]12`, the composite z-score in experiment [1] is 0.185; in experiment [2], 0.508; in experiment [3] it was 0.235; in experiment [4] it was 0.509; in [5] it was 0.669; in experiment [6], 0.103. Also, the composite z-score turned out to be 0.388 with Lefty1 and 0.0691 in experiment [8]. Further, the z-score is -0.544 in experiment [7] and 0.451 (inactive) in experiment [9].

As for `COC(=O)[C@@H]1CC[C@H](C)[C@@H](c2ccc(Br)cc2)N1C(=O)C(F)(F)F`, the composite z-score in [1] was -0.0497; in experiment [2], -1.42; in experiment [3], -0.0957; in [4] it was -0.0695; in experiment [5], -0.202; in experiment [6], -0.0514. The composite z-score with Lefty1 is -0.125; in experiment [8] it was -0.321. Besides, the z-score in [7] is 0.0789; in [9] it was -0.1 (inactive).

As to `CCOC(=O)[C@H](CC(C)C)NC(=O)CCC1CC(OC(=O)NCc2ccc3c(c2)OCO3)CC2(CCCC(COC(=O)NCCC(C)C)O2)O1` (stereo not given in full), the composite z-score in [1] is 0.348; in [2], -0.438; in experiment [3] it was 0.0454; in experiment [4], -0.27; in [5], -0.14; in [6], 0.279. In addition, the composite z-score with Lefty1 amounted to 0.172; in experiment [8], 0.182. In addition, the z-score in experiment [7] is 0.471; in experiment [9], 0.537 (inactive).

As for `CC(=O)OC[C@H]1O[C@H](CC=NO[C@@H](C)c2cn([C@H](CO)Cc3ccccc3)nn2)C=C[C@@H]1OC(C)=O`, the composite z-score in experiment [1] was -0.0515; in experiment [2], 0.656; in experiment [3], -0.0806; in experiment [4] it was 0.827; in experiment [5] it was 0.679; in experiment [6], 0.45. In addition, the results for the composite z-score (in the experiment on Lefty1; in [8]) were 1.05 and 0.233, respectively. For the same compound, the z-score in experiment [7] is -1.56; in experiment [9], 1.36 (inactive).

For the compound `COCCNC(=O)OCC1CCCC2(CC(OC(=O)NCc3cccc4ccccc34)CC(CCC(=O)N[C@@H](C)C(=O)OC)O2)O1` (stereo not given in full), the composite z-score was 0.522 in experiment [1]; 1.13 in experiment [2]; -0.208 in experiment [3]; 0.912 in [4]; 0.728 in experiment [5]; 1.04 in [6]. Besides, the composite z-score in the experiment on Lefty1 amounted to 0.42; in experiment [8] it was 0.598. The z-score in [7] is 0.609; in experiment [9], 0.396 (inactive).

On to `CO[C@H]1COC(=O)[C@H](CCSC)NC(=O)CC=C[C@@H](C)[C@H](OC)COC(=O)[C@@H](OCc2ccccc2)C=C[C@@H]1C`, for which the composite z-score is 0.657 in experiment [1]; 0.116 in experiment [2]; -0.0918 in [3]; -0.84 in experiment [4]; 1.23 in experiment [5]; 0.689 in experiment [6]. The composite z-score with Lefty1 is 1.3; in experiment [8], -0.36. The z-score in experiment [7] is -1.19; in experiment [9], 1.28 (inactive).

As to `CC(=O)OC[C@H]1O[C@H](CC=NOC[C@@H](O)COCc2ccco2)C=C[C@@H]1OC(C)=O`, the composite z-score in [1] is 0.526; in experiment [2] it was -0.193; in [3], 0.0925; in experiment [4] it was -0.629; in experiment [5], 1.38; in [6], 1.54. Moreover, the results for the composite z-score (in the experiment on Lefty1; in experiment [8]) were 1.52 and -0.327, respectively. The z-score in [7] was 0.548; in experiment [9], 0.642 (inactive).

As to `O=C1[C@H]2[C@H]3[C@H](O)[C@H](O)CC(=NOCc4ccccc4)[C@@H]3CC[C@H]2C(=O)N1c1cccc(Oc2ccccc2)c1`, the composite z-score in [1] came out at 0.695; in experiment [2] it was 0.452; in experiment [3] it was 0.0881; in experiment [4] it was 0.96; in experiment [5], 0.248; in experiment [6], 0.184. Also, the composite z-score in the experiment with Lefty1 was 0.687; in experiment [8] it was 0.315. Moreover, the z-score in experiment [7] is 0.578; in experiment [9], 0.245 (inactive).

In the case of `COC(=O)[C@@H]1CC[C@H](C)[C@@H](c2ccc(Br)cc2)N1`, the composite z-score in experiment [1] was 0.426; in [2], -1.3; in experiment [3], 1.38; in [4], 0.102; in experiment [5], -0.291; in experiment [6] it was -0.21. Besides, the composite z-score in the experiment on Lefty1 was -0.04; in [8], -0.197. For the same compound, the z-score in experiment [7] was 0.0492; in [9], -0.464 (inactive).

For `CC(C)(C)N1C(=O)[C@H]2[C@H]3[C@H](O)[C@H](O)CC(=NNC(=O)OCc4ccccc4)[C@H]3CC[C@H]2C1=O`, the composite z-score in experiment [1] came out at 0.758; in experiment [2], 0.848; in [3], 0.0507; in experiment [4] it was 1.03; in [5], 0.963; in [6], 0.491. Also, the figures for the composite z-score (with Lefty1; in experiment [8]) were 1.43 and 0.525, respectively. For the same compound, the z-score in [7] is -1.08; in experiment [9] it was 0.944 (inactive).
